# Several values for one entry are separate records, joined by “and”; a condition that tells them apart may be missing. Equal values may be shown once. Inconclusive results are not listed. Where a call stands in place of a potency, no number is given. Activity calls are given as the source filed them. Unless noted, the call rests on the fitted dose curve; in most records, active means well fitted curve in the direction sought with a large enough effect; inconclusive means small, poorly fitted or top-dose-only effect, or another doubt; inactive means no such curve, though single readings can be large; an effect the other way counts as inactive or inconclusive.
# Legend:
# [1] = target: Aldehyde dehydrogenase, mitochondrial (Homo sapiens) (UniProt P05091); test: qHTS for Inhibitors of the Aldehyde Dehydrogenase Family (ALDH2) Confirmatory screens (AID 2061303; active means well fitted inhibition curve with a large enough effect; title and protocol of this record describe different tests; further: nearly all actives have a fitted effect of over 45% in size; further: potency means the concentration at half of the fitted maximal effect)
# [2] = qHTS for Inhibitors of the Aldehyde Dehydrogenase Family (ALDH1A2, ALDH1A3, ALDH2, ALDH3A1) (AID 2061307); further: nearly all actives have a fitted effect of over 50% in size; on potency: test system not described further here; potency means the concentration at half of the fitted maximal effect
# [3] = target: Aldehyde dehydrogenase, mitochondrial (Homo sapiens) (UniProt P05091); test: qHTS for Inhibitors of the Aldehyde Dehydrogenase Family (ALDH2) Primary screen (AID 2061308); further: nearly all actives have a fitted effect of over 55% in size; further: potency means the concentration at half of the fitted maximal effect
# [4] = target: Retinaldehyde dehydrogenase 3 (Homo sapiens) (UniProt P47895); test: qHTS for Inhibitors of the Aldehyde Dehydrogenase Family (ALDH1A3) Confirmatory screens (AID 2061311); further: potency means the concentration at half of the fitted maximal effect; nearly all actives have a fitted effect of over 60% in size
# [5] = target: Retinal dehydrogenase 2 (Homo sapiens) (UniProt O94788); test: qHTS for Inhibitors of the Aldehyde Dehydrogenase Family (ALDH1A2) Confirmation screens (AID 2061314); further: nearly all actives have a fitted effect of over 65% in size; further: potency means the concentration at half of the fitted maximal effect
# [6] = target: Aldehyde dehydrogenase 1A1 (Homo sapiens) (UniProt P00352); test: qHTS for Inhibitors of the Aldehyde Dehydrogenase Family (ALDH1A1) Confirmatory screens (AID 2061316); further: nearly all actives have a fitted effect of over 65% in size; further: potency means the concentration at half of the fitted maximal effect
# [7] = target: Retinaldehyde dehydrogenase 3 (Homo sapiens) (UniProt P47895); test: qHTS for Inhibitors of the Aldehyde Dehydrogenase Family (ALDH1A3) Primary screen (AID 2061315)
# [8] = target: Retinaldehyde dehydrogenase 3 (Homo sapiens) (UniProt P47895); test: qHTS for Inhibitors of the Aldehyde Dehydrogenase Family (ALDH1A3) Validation screen (AID 2061312); further: nearly all actives have a fitted effect of over 45% in size
smiles,measurement,setting,value
N#Cc1c(-c2ccc([N+](=O)[O-])o2)no[n+]1[O-],Potency,[1],2.82 µM (active)
same,Potency,[2],10.1 µM (active)
same,Potency,[3],3.16 µM (active)
same,Potency,[4],7.94 µM (active)
same,Potency,[5],15.8 µM (active)
same,Potency,[6],2.25 µM (active)
O=S(=O)(Nc1ccc(-c2ccccc2)cc1)c1ccc(NCc2cccc(Cl)c2O)cc1,Potency,[2],25.2 µM (active)
same,Potency,[5],25.2 µM (active)
same,Potency,[7],inactive
CCOc1ccc(CCNC(=O)c2cc3ccncc3n2Cc2cccc(C)n2)cc1OCC,Potency,[2],inactive
same,Potency,[3],inactive
same,Potency,[7],inactive
same,Potency,[6],inactive
O=[N+]([O-])c1ccc2nc(N3CCNCC3)ccc2c1,Potency,[1],398 nM (active) and 2.51 µM (active)
same,Potency,[2],14.1 µM (active) and 12.6 µM (active)
same,Potency,[4],10 µM (active)
same,Potency,[5],2.51 µM (active) and 6.31 µM (active)
same,Potency,[6],15.9 µM (active)
CCC1NC(=O)C2C(Cl)C(Cl)CN2C(=O)C(CC)NC(=O)CC(c2ccccc2)NC(=O)C(CO)NC1=O (configuration not stated),Potency,[1],inactive
same,Potency,[3],inactive
same,Potency,[5],inactive
same,Potency,[7],inactive
O=c1[nH]c(CN2CCNCC2)nc2ccccc12,Potency,[2],inactive
CCCCCn1c(C)c(C(=O)c2ccc(OC)c3ccccc23)c2ccccc21,Potency,[2],inactive
N[C@@]1(c2ccccc2Cl)CCC=CC1=O,Potency,[2],inactive
CCOc1ccc(CCNC(=O)c2cc3cnccc3n2Cc2cccc(C)n2)cc1OCC,Potency,[1],inactive
same,Potency,[3],inactive
same,Potency,[7],inactive
same,Potency,[6],inactive
CCOc1ccc(CCNC(=O)c2cc3ncccc3n2Cc2cccc(C)n2)cc1OCC,Potency,[1],inactive
same,Potency,[2],inactive
same,Potency,[3],inactive
same,Potency,[5],inactive
same,Potency,[7],inactive
NC(N)=Nc1ccc2[nH]c3c(c2c1)C[C@@]1(O)C2Cc4ccc(O)c5c4[C@@]1(CCN2CC1CC1)[C@H]3O5,Potency,[2],inactive
COC1CC(O[C@H]2CC[C@]3(C)C4CC[C@]5(C)[C@@H](C6=CC(=O)OC6)[C@@H](OC(C)=O)C[C@]5(O)C4CC[C@@H]3C2)OC(C)C1O (some centres not stated),Potency,[3],inactive
CC(=O)c1ccc(N=[N+]=[N-])cc1,Potency,[2],8.96 µM (active)
COC1CC(OC2CCC3(C)C(CCC4C3CCC3(C)C(C5=CC(=O)OC5)C(OC(C)=O)CC43O)C2)OC(C)C1OC1OC(CO)C(O)C(O)C1O (configuration not stated),Potency,[3],inactive
Cn1cc(P(=S)(c2ccccc2)c2ccccc2)c2ccccc21,Potency,[3],inactive
same,Potency,[7],inactive
Cn1c(-c2ccccc2)c(P(=S)(c2ccccc2)c2ccccc2)c2ccccc21,Potency,[3],inactive
same,Potency,[7],inactive
OC(CNc1ccccc1)Cn1c2ccc(Br)cc2c2cc(Br)ccc21 (configuration not stated),Potency,[3],inactive
same,Potency,[7],inactive
COC(=O)C12C(=O)C(C)(O)C(=O)C1(C)C(C)=CC1C3(C=O)CCC(OC(C)=O)C(C)(C)C3CCC12C (configuration not stated),Potency,[3],inactive
same,Potency,[7],inactive
O=C1CN=C(c2cccc(Br)c2)c2oc3ccccc3c2N1,Potency,[3],inactive
same,Potency,[8],inactive
same,Potency,[7],inactive
N#Cc1cn([C@@H]2O[C@H](CO)[C@H](O)[C@@H]2O)c2ncnc(N)c12,Potency,[3],inactive
same,Potency,[8],inactive
same,Potency,[7],inactive
C[C@@H]1O[C@@H](OC2CCC3(C=O)C(CCC4C3CCC3(C)C(C5=CC(=O)OC5)C(O)CC43O)C2)[C@H](O)[C@H](O)[C@H]1O[C@@H]1O[C@H](CO)[C@@H](O)[C@H](O)[C@H]1O (some centres not stated),Potency,[3],inactive
COC1CC(O[C@H]2CC[C@]3(C)C4CC[C@]5(C)[C@@H](C6=CC(=O)OC6)[C@@H](OC(C)=O)C[C@]5(O)C4CC[C@@H]3C2)OC(C)C1O[C@@H]1O[C@H](CO)[C@@H](O)[C@H](O)[C@H]1O (some centres not stated),Potency,[3],inactive
C[C@H]1CN(CC[C@H](O)C2CCCCC2)CC[C@@]1(C)c1cccc(O)c1,Potency,[3],inactive
same,Potency,[8],inactive
same,Potency,[7],inactive
C[C@H]1O[C@@H](O[C@H]2CC[C@]3(CO)C4CC[C@]5(C)[C@@H](C6=CC(=O)OC6)CC[C@]5(O)[C@@H]4CC[C@H]3C2)[C@H](O)[C@H](O)[C@@H]1O[C@@H]1O[C@H](CO)[C@@H](O)[C@H](O)[C@H]1O (some centres not stated),Potency,[3],inactive
same,Potency,[5],inactive
same,Potency,[7],inactive
same,Potency,[6],inactive
C[C@@H]1C[C@@H](O)[C@]2(O)O[C@@H]3C[C@@]4(C=O)C(CC[C@@H]5C4CC[C@]4(C)[C@@](O)(C6=CC(=O)OC6)CC[C@]54O)C[C@H]3OC2O1 (some centres not stated),Potency,[3],inactive
CC(=O)OCC(N)C(=O)c1ccccc1 (configuration not stated),Potency,[3],inactive
CC(=O)Nc1ncc(S(=O)(=O)N2CCOCC2)s1,Potency,[3],inactive
same,Potency,[7],inactive
C=C1[C@@H](O)[C@]2(O)OC[C@]34C2[C@]2(C)C(C[C@H]3OC(=O)[C@H](O)[C@@]14O)C(C)=CC(=O)[C@H]2O (some centres not stated),Potency,[3],inactive
same,Potency,[7],inactive

# Source: PubChem BioAssay (NCATS)
